From PubChem BioAssay (EPA / NIEHS)
Results filed as inconclusive are left out. Active and inactive are the calls of the source. Rule for the calls: active = hit-call score of the fitted dose curve at least 0.9, where 1 is the maximum; inconclusive = response in the unintended direction; inactive = score below 0.9.

Biological target: rabbit Imidazoline 2 Central (I2C), CKB (gene 100009085) (UniProt P00567)
Assay: NVS_ENZ_rabI2C: NovaScreen (NVS) Enzymatic Assay for rabbit Imidazoline 2 Central (I2C) (AID 2283228)
Summary of the method: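 Rabbit brain membranes, cell-free; readout by filter-based scintillation counting 1.5 hours after dosing, loss of signal vs DMSO. Initial duplicate test at 25 uM, then concentration-response with 50 uM top concentration.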

Chain of rabbit Imidazoline 2 Central (I2C), CKB (gene 100009085) (P00567 whole entry, looked up): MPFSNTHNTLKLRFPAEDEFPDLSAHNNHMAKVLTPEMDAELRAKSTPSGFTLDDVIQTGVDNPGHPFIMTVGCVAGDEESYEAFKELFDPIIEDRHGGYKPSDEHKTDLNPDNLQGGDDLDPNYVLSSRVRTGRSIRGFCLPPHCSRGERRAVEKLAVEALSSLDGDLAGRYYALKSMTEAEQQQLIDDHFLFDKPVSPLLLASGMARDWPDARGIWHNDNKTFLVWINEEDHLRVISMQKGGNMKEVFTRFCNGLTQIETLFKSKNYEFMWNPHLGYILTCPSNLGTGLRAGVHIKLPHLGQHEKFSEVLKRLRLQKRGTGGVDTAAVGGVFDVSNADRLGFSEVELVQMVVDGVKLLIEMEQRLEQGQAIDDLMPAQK

Structure (SMILES) | AC50 | outcome
CN1CCN(Cc2cc(-c3ccc4[nH]c(=O)oc4c3)co2)[C@@H](c2ccc(F)cc2)C1 | 22 µM (active) | 
O=C(N[C@@H](Cc1ccccc1)[C@@H](O)C(=O)N1C[C@@H](O)[C@@H](O)C1)c1cc2cc(Cl)ccc2[nH]1 |  | inactive
Oc1ccc2c(c1)OC[C@@H](N1CCC(O)(c3ccc(F)cc3)CC1)[C@H]2O |  | inactive
CCOC(=O)CCC(=O)OCC |  | inactive
Nc1ccccc1N |  | inactive
CCOc1ccc2c(c1)C(C)=CC(C)(C)N2 |  | inactive
NC(=O)Cn1c(=O)cc(CCN2CCN(c3nccc4sccc34)CC2)c2ccc(F)cc21 |  | inactive

Biological target: human Vascular Endothelial Growth Factor Receptor 2 (VEGFR2), KDR (gene 3791) (UniProt P35968)
Sequence (P35968 whole entry, looked up): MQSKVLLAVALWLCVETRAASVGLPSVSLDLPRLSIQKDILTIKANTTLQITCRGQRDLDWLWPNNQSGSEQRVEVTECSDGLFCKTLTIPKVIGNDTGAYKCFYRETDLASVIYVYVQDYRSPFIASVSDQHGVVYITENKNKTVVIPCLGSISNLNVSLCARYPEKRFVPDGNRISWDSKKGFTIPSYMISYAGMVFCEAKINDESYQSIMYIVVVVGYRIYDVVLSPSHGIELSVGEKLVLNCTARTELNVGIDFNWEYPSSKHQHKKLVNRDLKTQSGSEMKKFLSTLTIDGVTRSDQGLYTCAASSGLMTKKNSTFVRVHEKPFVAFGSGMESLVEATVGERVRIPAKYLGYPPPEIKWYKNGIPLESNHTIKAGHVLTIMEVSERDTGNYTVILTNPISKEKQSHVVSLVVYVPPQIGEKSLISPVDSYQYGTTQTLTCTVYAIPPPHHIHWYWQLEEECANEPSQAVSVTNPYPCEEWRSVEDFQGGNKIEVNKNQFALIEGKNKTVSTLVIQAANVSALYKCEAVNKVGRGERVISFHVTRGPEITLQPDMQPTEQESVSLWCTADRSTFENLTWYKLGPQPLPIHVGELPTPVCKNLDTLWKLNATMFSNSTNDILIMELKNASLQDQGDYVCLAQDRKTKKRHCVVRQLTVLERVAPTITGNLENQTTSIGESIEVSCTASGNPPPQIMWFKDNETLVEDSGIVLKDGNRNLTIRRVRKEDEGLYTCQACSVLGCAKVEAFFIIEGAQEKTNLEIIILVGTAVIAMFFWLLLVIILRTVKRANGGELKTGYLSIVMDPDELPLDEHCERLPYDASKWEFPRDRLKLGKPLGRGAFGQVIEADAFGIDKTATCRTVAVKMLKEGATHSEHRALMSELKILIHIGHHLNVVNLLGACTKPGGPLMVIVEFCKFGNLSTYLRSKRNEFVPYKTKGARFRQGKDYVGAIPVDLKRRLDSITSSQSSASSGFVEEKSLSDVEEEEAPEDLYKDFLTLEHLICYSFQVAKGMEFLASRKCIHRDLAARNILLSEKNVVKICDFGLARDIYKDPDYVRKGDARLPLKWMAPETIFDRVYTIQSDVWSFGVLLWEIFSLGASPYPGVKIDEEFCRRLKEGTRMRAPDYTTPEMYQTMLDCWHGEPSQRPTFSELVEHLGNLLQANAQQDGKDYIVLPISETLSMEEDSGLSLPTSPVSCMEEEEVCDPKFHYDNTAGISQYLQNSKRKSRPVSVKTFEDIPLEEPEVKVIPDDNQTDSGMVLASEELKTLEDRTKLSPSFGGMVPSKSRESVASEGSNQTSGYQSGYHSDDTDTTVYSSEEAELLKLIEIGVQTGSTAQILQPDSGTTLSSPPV
Assay: NVS_ENZ_hVEGFR2: NovaScreen (NVS) Enzymatic Assay for human Vascular Endothelial Growth Factor Receptor 2 (VEGFR2) (AID 2283230)
Summary of the method: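 Cell-free recombinant VEGFR2 kinase, fluorescent substrate with electrophoretic mobility-shift separation; read 1 h after dosing. Screened at 25 uM in duplicate, hits to concentration-response up to 50 uM; loss-of-signal versus DMSO.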

Structure (SMILES) | outcome | AC50
CC1=C(/C=C/C(C)=C/C=C/C(C)=C/CO)C(C)(C)CCC1 | inactive | 
O=C(OCCCCCOC(=O)c1ccccc1)c1ccccc1 | inactive | 
COc1cc(-c2nc(NC(=O)c3cc4cc(C)cc(C)c4n3CC(=O)O)sc2CCC2CCCCC2)c(OC)cc1Cl |  | 7.16 µM (active)
CCc1c(C(=O)NN2CCCCC2)nn(-c2ccc(Cl)cc2Cl)c1-c1ccc(Br)cc1 | inactive | 
NCCO | inactive | 
Cc1oc(-c2ccccc2)nc1CCOc1cccc2c1ccn2CCC(=O)O | inactive | 

Biological target: sheep Cyclooxygenase-2 (Cox2), PTGS2 (gene 443460) (UniProt P79208)
Sequence (P79208 whole entry, looked up): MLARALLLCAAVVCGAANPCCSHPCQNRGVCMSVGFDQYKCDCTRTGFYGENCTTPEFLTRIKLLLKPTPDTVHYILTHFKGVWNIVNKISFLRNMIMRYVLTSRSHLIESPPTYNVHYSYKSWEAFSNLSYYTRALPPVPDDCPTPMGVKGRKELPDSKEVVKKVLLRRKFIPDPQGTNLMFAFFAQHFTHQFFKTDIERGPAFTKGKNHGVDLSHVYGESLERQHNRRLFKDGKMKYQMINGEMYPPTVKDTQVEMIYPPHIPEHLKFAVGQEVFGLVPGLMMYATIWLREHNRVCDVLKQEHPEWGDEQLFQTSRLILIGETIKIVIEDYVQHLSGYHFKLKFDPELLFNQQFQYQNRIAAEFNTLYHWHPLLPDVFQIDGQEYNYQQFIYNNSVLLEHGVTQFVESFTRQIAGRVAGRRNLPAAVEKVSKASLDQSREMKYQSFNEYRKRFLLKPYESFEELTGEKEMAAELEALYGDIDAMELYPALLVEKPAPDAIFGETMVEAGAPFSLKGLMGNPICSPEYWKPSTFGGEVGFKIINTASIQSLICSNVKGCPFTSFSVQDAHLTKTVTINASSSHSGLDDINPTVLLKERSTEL
Assay: NVS_ENZ_oCOX2: NovaScreen (NVS) Enzymatic Assay for sheep Cyclooxygenase-2 (Cox2) (AID 2283231)
Protocol: NVS_ENZ_oCOX2 is a biochemical, single-readout assay that uses extracted gene-proteins from Ovine placenta in a tissue-based cell-free assay. Measurements were taken 0.66 hour after chemical dosing in a 96-well plate.NVS_ENZ_oCOX2 is one of one assay component(s) measured or calculated from the NVS_ENZ_oCOX2 assay. It is designed to make measurements of enzyme activity, a form of enzyme reporter, as detected with absorbance signals by Colorimetric technology.Data from the assay component NVS_ENZ_oCOX2 was analyzed into 1 assay endpoint. This assay endpoint, NVS_ENZ_oCOX2, was analyzed in the positive analysis fitting direction relative to DMSO as the negative control and baseline of activity. Using a type of enzyme reporter, loss-of-signal activity can be used to understand changes in the enzymatic activity as they relate to the gene PTGS2. Furthermore, this assay endpoint can be referred to as a primary readout, because this assay has produced multiple assay endpoints where this one serves a enzymatic activity function. To generalize the intended target to other relatable targets, this assay endpoint is annotated to the oxidoreductase intended target family, where the subfamily is cyclooxygenase.
Binding assays used specific radioligands (tritiated, iodinated) with non-radioactive competitive displacement ligands in agonist or antagonist protocols (as indicated) and various reference compounds and inhibitors to titrate specific binding to receptors and transporters. Most enzyme assays (CYPs, kinases, phosphatases, proteases, HDACs) used recombinant protein and specific substrates (fluorescence mostly, some colorimetric and radioactive) and inhibitors, followed by a biochemical separation of substrate and product. All assays for the biochemical HTS were initially run in duplicate at a single concentration (10 uM for CYP450 assays and 25 uM for all others). Assay-chemical combinations meeting a pre-defined threshold (e.g., 30% inhibition and other criteria defined below) were then run in singleton concentration-response format with maximum concentration of 20 uM for CYPs and 50 uM for all others. Each assay was run with positive and negative controls, and concurrent controls on every plate. The follow-up (secondary) screen tested active chemical-pairs in concentration series, as well as a few additional assays not tested in the primary screen, some selected negative inactives, and several cases re-run in the concentration series for confirmatory purposes.

Structure (SMILES) | AC50
CC1=C(/C=C/C(C)=C/C=C/C(C)=C/CO)C(C)(C)CCC1 | 15.5 µM (active)
Nc1ccccc1N | 14.9 µM (active)
C=CCOC(=O)c1ccccc1C(=O)OCC=C | 5.13 µM (active)

Biological target: rat Constitutive Nitric Oxide Synthase (CNOS), Nos1 (gene 24598) (UniProt P29476)
Sequence (P29476 whole entry, looked up): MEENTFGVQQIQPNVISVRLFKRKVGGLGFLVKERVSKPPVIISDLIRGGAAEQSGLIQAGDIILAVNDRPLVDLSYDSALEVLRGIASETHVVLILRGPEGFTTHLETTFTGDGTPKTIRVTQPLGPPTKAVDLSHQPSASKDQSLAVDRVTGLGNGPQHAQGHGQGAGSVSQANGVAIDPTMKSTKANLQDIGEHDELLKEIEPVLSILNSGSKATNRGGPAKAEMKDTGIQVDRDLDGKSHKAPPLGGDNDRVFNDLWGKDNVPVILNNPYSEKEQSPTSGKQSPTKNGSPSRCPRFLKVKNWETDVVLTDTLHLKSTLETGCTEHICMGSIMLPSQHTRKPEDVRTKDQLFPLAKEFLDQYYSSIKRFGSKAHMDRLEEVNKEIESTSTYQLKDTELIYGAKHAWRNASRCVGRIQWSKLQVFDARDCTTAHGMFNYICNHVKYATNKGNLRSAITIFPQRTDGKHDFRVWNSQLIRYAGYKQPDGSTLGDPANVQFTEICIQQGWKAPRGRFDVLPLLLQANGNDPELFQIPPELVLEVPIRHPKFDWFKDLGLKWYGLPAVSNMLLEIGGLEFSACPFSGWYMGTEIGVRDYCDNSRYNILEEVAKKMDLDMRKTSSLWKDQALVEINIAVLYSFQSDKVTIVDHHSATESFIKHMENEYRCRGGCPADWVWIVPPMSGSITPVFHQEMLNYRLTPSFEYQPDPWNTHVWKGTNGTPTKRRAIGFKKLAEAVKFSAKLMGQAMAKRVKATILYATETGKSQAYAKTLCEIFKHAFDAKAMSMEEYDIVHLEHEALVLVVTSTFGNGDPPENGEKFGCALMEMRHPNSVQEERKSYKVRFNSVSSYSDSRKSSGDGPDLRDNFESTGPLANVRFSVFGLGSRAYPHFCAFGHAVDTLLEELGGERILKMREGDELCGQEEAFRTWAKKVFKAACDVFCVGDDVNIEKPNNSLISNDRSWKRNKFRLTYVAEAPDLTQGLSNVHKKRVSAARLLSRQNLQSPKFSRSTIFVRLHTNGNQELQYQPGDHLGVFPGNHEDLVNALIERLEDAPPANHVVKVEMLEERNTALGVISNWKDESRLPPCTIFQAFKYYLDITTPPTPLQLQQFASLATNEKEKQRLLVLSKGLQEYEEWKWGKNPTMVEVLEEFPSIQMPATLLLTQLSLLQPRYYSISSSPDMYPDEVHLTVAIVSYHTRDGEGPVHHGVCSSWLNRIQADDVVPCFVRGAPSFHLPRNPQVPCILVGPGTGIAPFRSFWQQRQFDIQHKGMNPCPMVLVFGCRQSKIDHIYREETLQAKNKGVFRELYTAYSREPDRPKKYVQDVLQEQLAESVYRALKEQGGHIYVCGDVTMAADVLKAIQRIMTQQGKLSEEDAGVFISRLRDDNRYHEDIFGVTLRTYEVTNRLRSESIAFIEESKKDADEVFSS
Assay: NVS_ENZ_rCNOS: NovaScreen (NVS) Enzymatic Assay for rat Constitutive Nitric Oxide Synthase (CNOS) (AID 2283236)
Summary of the method: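 Single 25 uM duplicate screen, then concentration series to 50 uM for chemicals meeting threshold. Rat brain membrane-derived CNOS activity detected radiometrically by filtration and scintillation counting, 1 h after compound addition; DMSO as baseline.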

Structure (SMILES) | outcome
CC(C)c1ccc(C(=O)N=C(N)N)cc1S(C)(=O)=O | inactive
FC(F)(F)C(F)(F)C(F)(F)C(F)(F)C(F)(F)C(F)(F)CCI | inactive
CCOc1ccc2c(c1)C(C)=CC(C)(C)N2 | inactive

Biological target: sheep Cyclooxygenase-1 (Cox1), PTGS1 (gene 443551) (UniProt P05979)
Sequence (P05979 whole entry, looked up): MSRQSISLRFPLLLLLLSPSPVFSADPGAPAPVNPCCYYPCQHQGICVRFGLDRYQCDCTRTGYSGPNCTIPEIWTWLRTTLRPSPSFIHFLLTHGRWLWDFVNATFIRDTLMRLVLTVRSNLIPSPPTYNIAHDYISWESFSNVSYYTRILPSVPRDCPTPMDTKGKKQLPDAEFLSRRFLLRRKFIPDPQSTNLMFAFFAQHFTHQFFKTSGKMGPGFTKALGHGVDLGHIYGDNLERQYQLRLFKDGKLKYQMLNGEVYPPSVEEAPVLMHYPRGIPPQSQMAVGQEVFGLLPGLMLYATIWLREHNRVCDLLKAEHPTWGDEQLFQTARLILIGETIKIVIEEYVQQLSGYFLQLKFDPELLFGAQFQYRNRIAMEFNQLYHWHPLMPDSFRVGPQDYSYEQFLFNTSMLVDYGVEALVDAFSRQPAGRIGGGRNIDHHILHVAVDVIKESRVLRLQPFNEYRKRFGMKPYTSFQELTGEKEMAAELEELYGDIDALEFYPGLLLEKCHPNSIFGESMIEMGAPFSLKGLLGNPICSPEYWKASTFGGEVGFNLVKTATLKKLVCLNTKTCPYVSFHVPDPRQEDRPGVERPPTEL
Assay: NVS_ENZ_oCOX1: NovaScreen (NVS) Enzymatic Assay for sheep Cyclooxygenase-1 (Cox1) (AID 2283239);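 note: actives reduce cyclooxygenase activity so potencies are for inhibitors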
Summary of the method: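 Native ovine seminal vesicle protein serves as enzyme source in this biochemical assay. Colorimetric signal is recorded 0.66 h after chemical addition, and decreases versus the DMSO control define activity.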

Structure (SMILES) | AC50 | outcome
CC1=C(/C=C/C(C)=C/C=C/C(C)=C/CO)C(C)(C)CCC1 | 17.9 µM (active) | 
COc1cc(-c2nc(NC(=O)c3cc4cc(C)cc(C)c4n3CC(=O)O)sc2CCC2CCCCC2)c(OC)cc1Cl | 4 µM (active) | 
Nc1ccccc1N |  | inactive
